Each structure is given as a SMILES string.

The subject of this test is Caenorhabditis elegans. Put plainly: growth (movement index) relative to DMSO control, secondary screen (log2 fold change); higher = more growth (less anthelmintic activity). The note with it: 10 µM, 5 days, 20 °C, stage: L1 start. On the procedure:
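C. elegans growth assay: synchronised L1 larvae (~20 per well) in S-complete medium with HB101 E. coli were grown in 96-well plates with Pathogen Box compound at 10 µM (1% DMSO) for 5 days at 20 °C. Motility/growth was quantified by whole-plate movie imaging (INVAPP/Paragon movement index). The score is the log2 fold change of the median movement of 5 replicate wells (on different plates) relative to DMSO-only wells. The secondary screen retested the top 20 hits with the same library material (n = 5, 10 µM).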
`Cc1cc(C(=O)Nc2ccc(-c3ccccc3)cc2)no1`: the “growth (log2)” value was -6.92.

Turning to `Clc1ccc(-n2cc(COc3ccnc4ccccc34)nn2)cc1`, the “growth (log2)” value was -2.02.

With `CC(C)n1nc(-c2cc3c(Cl)cccc3[nH]2)c2c(N)ncnc21`, the “growth (log2)” value was -1.13.

For `O=C(c1ccco1)N(CCCn1ccnc1)c1nc2c(Cl)cccc2s1`, the “growth (log2)” value is -3.66.

On to `O=C(Nc1nc(-c2ccccn2)cs1)C1CC1c1ccccc1F` (stereo not drawn), for which the “growth (log2)” value is -0.836.

Regarding `O=C(Nc1cccnc1)c1c(O)c2cccc3c2n(c1=O)CC3`, the “growth (log2)” value is -4.82.

As for `CC(=O)OCC1OC([S-])C(OC(C)=O)C(OC(C)=O)C1OC(C)=O.CCP(CC)CC.[Au+]` (stereo not drawn), the “growth (log2)” value was -7.16.

On to `CC(C)n1ncc2c(C(=O)NCC(c3cccs3)N3CCOCC3)cc(-c3ccccc3)nc21` (stereo not drawn), for which the “growth (log2)” value is -8.04.

In the case of `CCc1ccc([C@@H]2C[C@H](C(F)(F)F)n3ncc(C(=O)NCc4ccc(OC)cc4)c3N2)cc1`, the “growth (log2)” value was -3.6.

For the compound `O=C(Nc1ccc2c(c1)B(O)OC2)c1ccccc1C(F)(F)F`, the “growth (log2)” value was -7.62.

Take `CC(C)(C)CN1C(=O)C(c2ccccc2)(c2ccccc2)N=C1N`: the “growth (log2)” value is -5.87.

Consider `O=C(Nc1ccc(F)c(-c2nc3cc(-c4ccccc4)cnc3[nH]2)c1)N1CCCC1`, for which the “growth (log2)” value was -4.01.

Regarding `COC(=O)C1=C(C)NC(C)=C(C(=O)OC(C)C)C1c1cccc2nonc12` (stereo not drawn), the “growth (log2)” value is -1.42.

Regarding `COC(=O)Nc1nc2cc(C(=O)c3ccccc3)ccc2[nH]1`, the “growth (log2)” value was -5.72.

With `CCOC(=O)NC(=O)c1ccsc1NC(=O)c1nc2ccccc2s1`, the “growth (log2)” value is -1.05.

`CC(C)C(C(=O)Nc1ccc(S(=O)(=O)N(C)C)cc1)c1ccc(Cl)cc1` (stereo not drawn): the “growth (log2)” value is -2.66.

On to `Nc1ccc(C(=O)Nc2ccc(-c3nc4ccccc4o3)cc2)cc1`, for which the “growth (log2)” value is -5.41.

For the compound `CN1CCN(c2cc(-c3ccc(F)cc3)nc(-c3ccncc3)n2)CC1`, the “growth (log2)” value is -2.12.
